Potency and affinity values are given separately. Active and inactive are the calls of the source.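 How the source made its calls: active means cell killing whose fitted half-effect concentration is at most twice the top valid dose tested; inconclusive means flat curve with 30 to 70% killing, or a poor fit; inactive means effect in the rising direction, plus the rest.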
Experiment: viability loss in A549 lung cells – cell-based, ATP luminescence, cherry-pick, set 2, cytotoxicity control, dose response (AID 1053124)

Structure (SMILES)	outcome
CCCCN(CCCC)CC(O)Cn1c2ccccc2c(=O)c2ccccc21 (centres undefined)	inactive
COC(=O)C1=CN(CC2CCCO2)C=C(C(=O)OC)C1c1cccc(O)c1 (centres undefined)	inactive
CCc1nc2ccc(C(=O)NCCc3c[nH]c4ccccc34)cn2c1N(C=O)CCC(C)C	inactive
O=C(O)c1cccc(NC(=O)c2cn(-c3ccccc3)nc2-c2cccc(Br)c2)c1	inactive
CCCOc1ccc(NC(=O)c2c(-c3ccccc3)noc2C)cc1	inactive
CC(C)(C)[C@H]1CCC(=O)N([C@H](CSc2ccccc2)Cc2ccccc2)CC1	inactive
Cc1ccc(NC(=O)Nc2ccnc(-c3cccnc3)n2)cc1	inactive
NC(=O)c1c(NC(=O)Cc2ccccc2)sc2c1CCN(Cc1ccccc1)C2	inactive
COc1ccc(NC(=O)C2CCC(CNS(=O)(=O)c3cccs3)CC2)cc1 (centres undefined)	inactive
Cc1nc(CCNC(=O)Cc2ccc(Cl)cc2)cs1	inactive
COc1c(Cl)cc(-c2noc(C)c2C(=O)NCc2ccc3c(c2)OCO3)cc1Cl	inactive
O=C(NS(=O)(=O)c1ccc(Cl)s1)c1ccccc1	inactive
CCCn1c(=N)c(S(=O)(=O)c2ccccc2)cc2c(=O)n3ccccc3nc21	inactive
COc1ccc(C2C3=C(CC(C)(C)CC3=O)N(C)C3=C2C(=O)CC(C)(C)C3)cc1	inactive
O=[N+]([O-])c1cccc(-c2n[nH]c(=S)n2-c2ccc(Br)cc2)c1	inactive
COc1cccc2c(=O)c3c(cnn3C)n(C)c12	inactive
Cc1cccn2c(=O)c(/C=C(\C#N)C(=O)NC3CCS(=O)(=O)C3)c(N3CCC(C(N)=O)CC3)nc12 (centres undefined)	inactive
CCOC(=O)c1cc2c(=O)n3ccccc3nc2n(C(C)C)c1=NC(=O)c1ccco1	inactive
CCN(CC)CCCNc1nc(C)cc(COC)c1C#N	inactive
Cc1cc(CNC(=O)c2ccc3c(c2)OCO3)c2ccccc2n1	inactive

Structure (SMILES)	outcome
O=c1oc2c(CN3CCCCC3)c(O)ccc2cc1-c1nc2ccccc2[nH]1	inactive
CCOc1ccc(-n2c(SCC(=O)Nc3nccs3)nnc2-c2ccoc2C)cc1	inactive
CCN(CC)CCN1C2=C(C(=O)CC(C)(C)C2)C(c2cccc(F)c2)C2=C1CC(C)(C)CC2=O	inactive
CCOC(=O)C(NC(=O)c1ccccc1)(OCC1(CC)COC1)C(F)(F)F (centres undefined)	inactive
CC(C)CCn1c(CN2CC(C)OC(C)C2)nc2c1c(=O)n(C)c(=O)n2C (centres undefined)	inactive
O=C(CCc1c[nH]c2ccccc12)OCC(=O)c1ccccc1	inactive
CSCCC1(C(=O)O)NC(c2ccccc2O)C2C(=O)N(C(C)C)C(=O)C21 (centres undefined)	inactive
CCc1ccccc1S(=O)(=O)Cc1ccc(C(=O)N2CCN(c3ccccc3OC)CC2)o1	inactive
Cc1cc(C)nc(SCC(=O)Nc2ccc(S(=O)(=O)Nc3onc(C)c3C)cc2)n1	inactive
Cn1c2ccccc2c(=O)c2ccc(F)cc21	inactive
CC(=O)Oc1ccc2cc(-c3nc4ccccc4n3C)c(=O)oc2c1	inactive
Nc1cccc2c1C(=O)N(c1ccccc1)C2=O	inactive
CCN1C=C(C(=O)OC)C(c2cccc(OC)c2OC)C(C(=O)OC)=C1	inactive
COc1ccccc1N1CCN(C2CCC(C)CC2)CC1 (centres undefined)	inactive
CCOc1ccccc1N=c1oc2cc(O)ccc2cc1C(=O)NCC1CCCO1 (centres undefined)	inactive
CCOc1ccc(NC(=O)CN(C)C(=O)CCCNC(=O)c2ccc(Cl)cc2)cc1OCC	inactive
CC1CCN(S(=O)(=O)N2CCC(C(=O)NC3CCCC3)CC2)CC1	inactive
Cc1c2c(n3c(nc4ccccc43)c1C#N)N(CCN1CCOCC1)CC2	inactive
COC(=O)C1=CN(Cc2ccc(OC)c(OC)c2)C=C(C(=O)OC)C1c1cccc(F)c1	inactive

Source: PubChem BioAssay AID1053124 (Broad Institute, 2014)
